Source: PubChem BioAssay (NCI)
Compounds without any hit were thinned out: in the full panel of roughly 79,000, 15% have a hit. The source made the active and inactive calls. No stated cut-off is given here; in the data, active means growth inhibition above about 70%; inactive means the rest.

experiment: NCI Yeast Anticancer Drug Screen. Data for the bub3 strain (AID 167); settings: S. cerevisiae bub3 mutant strain, at 50.0 µM, active compounds read high
How it was run: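 Yeast carrying a defined mutation is treated with each compound, and growth is compared with that of vehicle-exposed cells to give inhibition.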

Structure (SMILES)	growth inhibition
COc1ccc2nc(NC(=O)C(=O)C(C(=O)c3ccccc3-c3ccccc3)C3OC(=O)c4ccccc43)sc2c1 (centres undefined)	-1.1% (inactive)
O=C(O)c1cc(Br)c(O)cc1O	-5.25% (inactive)
CCc1cc(C)cc(C(C)(C)C)c1	-8.35% (inactive)
O=c1[nH]nc(-c2ccccc2)n1/N=C/c1c(O)ccc2ccccc12	15.4% (inactive)
CC(C)C1CC[N-]CC1.CC(C)C1CC[N-]CC1.[Cl][Pt+2][Cl]	36.6% (inactive)
C(=C\c1ccco1)/c1ccco1	-20.9% (inactive)
CC(C)(c1cn(Cc2ccccc2)c2ccccc12)c1cn(Cc2ccccc2)c2ccccc12	-4.05% (inactive)
Cn1c(=O)c2[nH]c(SCC(=O)O)nc2n(C)c1=O	7.6% (inactive)
Cc1cc(C)[n+](C)c(/C=C/c2ccc([N+](=O)[O-])cc2)n1	22.4% (inactive)
COc1ccc(NC(=O)/C(Cc2nc3ccccc3[nH]c2=O)=N\O)c(OC)c1	-4.85% (inactive)
COc1ccc2c(c1OC)C(Cc1ccccc1)N1CCc3cc4c(cc3C1C2)OCO4 (centres undefined)	51.6% (inactive)
COC1C(O)CC(OC2C(C)OC(Oc3cc(O)c4c(O)c5c(cc4c3)C[C@@H]([C@H](OC)C(=O)[C@@H](O)[C@@H](C)O)[C@H](OC3CC(OC4CC(OC6CC(C)(O)C(O)C(C)O6)C(O)C(C)O4)C(O)C(C)O3)C5=O)CC2OC(C)=O)OC1C (some centres undefined)	2.45% (inactive)
O=C(O)c1cc2ccccc2c(N=Nc2cc(C(F)(F)F)ccc2Cl)c1O	-6.3% (inactive)
COc1ccc(CCCCl)c(C2=NCCc3ccccc32)c1	-0.55% (inactive)
